The list shows a part of the results. Calls of active or inactive are those of the source.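 Rule for the calls: active = inhibition reaching a set limit in any replicate at 20 µM, the limit being 80% of the first screen's; inactive = the rest.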
These molecules were tested against DNA dC->dU-editing enzyme APOBEC-3G (Homo sapiens) (UniProt Q9HC16) (assay: APOBEC3G deaminase inhibitor retest, confirmation, biochemical, fluorescence, single-stranded DNA substrate, single concentration (AID 493152)). Details: recombinant A3G ssDNA deaminase, UDG/FAM-TAMRA fluorescence; at 20 µM; active compounds read high.
Chain of DNA dC->dU-editing enzyme APOBEC-3G (Homo sapiens) (Q9HC16 whole entry, looked up): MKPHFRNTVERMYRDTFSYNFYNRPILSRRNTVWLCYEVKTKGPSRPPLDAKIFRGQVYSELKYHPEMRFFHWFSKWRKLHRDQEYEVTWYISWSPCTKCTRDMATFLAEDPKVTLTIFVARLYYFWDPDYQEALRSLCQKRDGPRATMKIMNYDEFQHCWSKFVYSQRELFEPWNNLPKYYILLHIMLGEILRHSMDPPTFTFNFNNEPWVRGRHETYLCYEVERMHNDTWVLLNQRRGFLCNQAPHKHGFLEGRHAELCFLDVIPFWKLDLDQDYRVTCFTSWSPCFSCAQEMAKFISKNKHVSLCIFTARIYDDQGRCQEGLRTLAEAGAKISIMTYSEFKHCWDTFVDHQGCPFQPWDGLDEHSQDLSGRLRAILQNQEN

Structure (SMILES)	inhibition
CCOc1ccc(NC(=O)c2ccc(NC(=O)COC(=O)c3ccc(NC(=O)CC#N)cc3)cc2)cc1	51.5% (active)
O=C(Cn1cnc([N+](=O)[O-])n1)NCCc1ccccc1	11.3% (active)
S=c1[nH]nc2c3c4c(sc3ncn12)CCCC4	80% (active)
COc1ccc(N2C(=O)CC(Sc3n[nH]c(-c4ccc(C)cc4)n3)C2=O)cc1 (centres undefined)	46% (active)
Cc1ccc(S(=O)(=O)N(C)CC(=O)NCCc2c[nH]c3ccccc23)cc1	4.16% (inactive)
COC(=O)c1cccc(-n2[nH]nnc2=S)c1	-14.5% (inactive)
CC(C)(C)c1nnc(NC(=O)C2c3ccccc3Oc3ccccc32)s1	31.2% (active)
CC1=C/C(=N\OS(=O)(=O)c2ccccc2)C=CC1=O	63.8% (active)
C=C(C)C(=O)Nc1cccc(C2=NOC3(C2)C[C@H](C(N)=O)N(C(=O)C(c2ccccc2)c2ccccc2)C3)c1 (some centres undefined)	44.3% (active)
COCc1c(N)c(C)nc(Cl)c1C#N	84.5% (active)
CCOC(=O)c1sc(=S)n2c1[nH]c(=O)c1ccc(C(=O)OC)cc12	7.15% (inactive)
S=c1[nH]nc(-c2ccncc2)n1/N=C/c1ccccc1Cl	95.7% (active)
COc1ccc2[nH]c(=S)cc(C)c2c1	74.7% (active)
CCc1c(C)[nH]c(=S)c(C#N)c1C	89.2% (active)
Cc1noc(C)c1CSc1nc2cc(S(=O)(=O)N3CCOCC3)ccc2o1	71.6% (active)
Cc1cc(-c2n[nH]c(=S)n2-c2ccc(C)c(C)c2)no1	74.9% (active)
O=C1C=CC(=O)N1c1ccc(N2CCCCC2)cc1	91% (active)
Fc1ccccc1/C=N/n1c(-c2cccnc2)n[nH]c1=S	84.9% (active)
Cc1n[nH]c(=S)n1/N=C/c1ccc(Br)o1	80.4% (active)
Cc1nc([N+](=O)[O-])nn1C12CC3CC(CC(Br)(C3)C1)C2	50.8% (active)
CCC(CC)c1nnc(NC(=O)C2CCN(C(=O)c3ccco3)CC2)s1	24.5% (active)
CCOc1ccc(NC(=O)Nc2cc(C)on2)cc1	0.05% (inactive)
Cc1cccc(-n2c(N)c(C(=O)N3CCN(C)CC3)sc2=S)c1	77.7% (active)
S=c1[nH]nc(-c2ccco2)n1/N=C/c1ccccc1	-3.73% (active)
